The source made the active and inactive calls. How the source made its calls: active means hit-call score of the fitted dose curve at least 0.9, where 1 is the maximum; inactive means score below 0.9.
Assay: ATG_TA_CIS: Attagene CIS-FACTORIAL HepG2 Assay for human TA Basal Promoter (AID 2282964)
Details: HepG2 Attagene CIS-factorial TA basal promoter reporter; actives raise or lower the signal
Method: ATG_CIS is a cell-based, multiplexed-readout assay that uses HepG2, a human liver cell line, with measurements taken at 24 hours after chemical dosing in a 24-well plate.ATG_TA_CIS is one of 52 assay component(s) measured or calculated from the ATG_CIS assay. It is designed to make measurements of mRNA induction, a form of inducible reporter, as detected with fluorescence intensity signals by Reverse transcription polymerase chain reaction (RT-PCR) and Capillary electrophoresis technology.Data from the assay component ATG_TA_CIS was analyzed into 1 assay endpoint. This assay endpoint, ATG_TA_CIS, was analyzed with bidirectional fitting relative to DMSO as the negative control and baseline of activity. Using a type of inducible reporter, measures of mRNA for gain or loss-of-signal activity can be used to understand the background control at the transcription factor-level as they relate to the gene . Furthermore, this assay endpoint can be referred to as a secondary readout, because this assay has produced multiple assay endpoints where this one serves a background control function. To generalize the intended target to other relatable targets, this assay endpoint is annotated to the background measurement intended target family, where the subfamily is internal marker.
Human liver HepG2 cells are transiently transfected with multiple reporter transcription units (MRTUs) in 6-well plates using FuGene 6 reagent (Roche; 3 ml FuGene/1 mg DNA). The MRTU constructs are regulated by a cis-regulating element (promoter). […] A major difference between the CIS and TRANS system is that in CIS activities of endogenous TFs are measured, whereas the TRANS assay evaluates changes in activities of exogenous, chimeric NR-Gal4 proteins. […] At the end of 24 hour incubation, total RNA was isolated using TriZol reagent (Invitrogen). The isolated RNA is then reverse-transcribed using oligo(dT) primer and Mo-MLV reverse transcriptase (Invitrogen) with DNAse I (Ambion) treatment for 30 min. The one-tenth of the produced cDNA was amplified by PCR using Taq DNA polymerase (Invitrogen) and two reporter sequence-specific primers. The PCR products were fluorescently labeled by primer extension with 6-arboxyfluorescein (6-FAM) 5'-labeled reporter sequence-specific primer (2 min at 95 C, 20 s at 68 C and 10 min at 72 C) and these products were digested with 5U of HpaI (New England Biolabs) for 2h at 37 C. The fragments were purified using Qiaquick PCR columns (Qiagen), analyzed on an ABI 3130xL genetic analyzer (Applied Biosystems) with peak positions identified by using a set of X-rhodamine (ROX)-labeled MapMarker1000 molecular weight standards (BioVentures). The raw capillary electrophoresis data was processed using Attagraph software (Attagene).
For `CCC12COCN1COC2`, the outcome was “inactive”.
In the case of `CC(O)CCO` (stereo not given), the outcome is reported as “inactive”.
In the case of `[As]#[In]`, the outcome is reported as “inactive”.
For `Cc1cc(N=Nc2ccccc2C)ccc1N`, the AC50 was 19 µM (active).
In the case of `CCN(CC)N=O`, the outcome is reported as “inactive”.
With `CCCCOC(=O)c1ccccc1C(=O)OCc1ccccc1` the outcome was “inactive”.
For `CCCCC(CC)COC(=O)c1ccc(C(=O)OCC(CC)CCCC)c(C(=O)OCC(CC)CCCC)c1` (stereo not given), the outcome was “inactive”.
For `Cc1ccc(N)cc1`, the outcome was “inactive”.
For `Oc1ccc2ccc3cccc4ccc1c2c34`, the outcome was “inactive”.
With `O=[N+]([O-])c1ccc(Oc2ccc(Cl)cc2Cl)cc1` the AC50 was 39.7 µM (active).
In the case of `Nc1ccc(Cc2ccc(N)cc2)cc1`, the outcome is reported as “inactive”.
With `Oc1ccccc1Cl` the outcome was “inactive”.
With `OCCCl` the outcome was “inactive”.
For `CN(C)C(=O)Nc1ccc(Cl)cc1`, the outcome was “inactive”.
With `OCCOCCO` the outcome was “inactive”.
For `Cc1ccc(N)c(N)c1`, the outcome was “inactive”.
For `CN(C)[C@@H]1C(=O)C(C(N)=O)=C(O)[C@@]2(O)C(=O)C3=C(O)c4c(O)cccc4[C@@](C)(O)[C@H]3C[C@@H]12`, the outcome was “inactive”.
For `C=CCc1ccc2c(c1)OCO2`, the outcome was “inactive”.
For `ClC1=C(Cl)C2(Cl)C3C(Cl)C=CC3C1(Cl)C2(Cl)Cl` (stereo not given), the outcome was “inactive”.
In the case of `CCCCCOC(=O)c1ccccc1C(=O)OCCCCC`, the outcome is reported as “inactive”.
For `OCCCBr`, the outcome was “inactive”.
With `CCC(C)c1ccc(O)cc1` (stereo not given) the outcome was “inactive”.
In the case of `c1ccc(NNc2ccccc2)cc1`, the outcome is reported as “inactive”.
For `CCCSC(=O)N(CCC)CCC`, the outcome was “inactive”.
With `CN(C)c1ccc(C(=O)c2ccc(N(C)C)cc2)cc1` the outcome was “inactive”.
For `O=C(Oc1ccc(Br)cc1)N1CCN2CCC1CC2`, the outcome was “inactive”.
With `O=C(O)C1C2CCC(O2)C1C(=O)O` (stereo not given) the outcome was “inactive”.
With `COC(=O)c1ccccc1N` the outcome was “inactive”.
With `O=Cc1ccco1` the outcome was “inactive”.
For `COP(=S)(OC)SCN1C(=O)c2ccccc2C1=O`, the outcome was “inactive”.
In the case of `C[N+](C)(C)CC1CO1` (stereo not given), the outcome is reported as “inactive”.
With `CC(C)(C)OOC(C)(C)CCC(C)(C)OOC(C)(C)C` the outcome was “inactive”.
In the case of `Brc1ccc(Oc2ccccc2)cc1`, the outcome is reported as “inactive”.
For `c1ccc2c(c1)oc1ccccc12`, the outcome was “inactive”.
For `ClC1=C(Cl)[C@]2(Cl)[C@H]3[C@H]([C@@H]4C=C[C@H]3C4)[C@@]1(Cl)C2(Cl)Cl`, the outcome was “inactive”.
With `O=[N+]([O-])C(Br)(CO)CO` the outcome was “inactive”.
In the case of `CC(C)N(Cc1ccccc1)C(=O)C(C)(C)C`, the outcome is reported as “inactive”.
In the case of `CCCCCCCCCCCCCN1CC(C)OC(C)C1` (stereo not given), the outcome is reported as “inactive”.
For `CS(=O)(=O)NC(=O)c1cc(Oc2ccc(C(F)(F)F)cc2Cl)ccc1[N+](=O)[O-]`, the outcome was “inactive”.
With `Clc1ccc(Cl)c(Cl)c1` the outcome was “inactive”.
